Among all 320,000 compounds or so, about 22,000 (6.9%) were called active. Entries that show only a call come without a potency. Another 27% or so got no clear call; they are omitted. This excerpt belongs to a sample that is enriched for actives. Unmarked numbers belong to inactive results. Calls come from the whole dose curve; as a rule, active = well fitted inhibition curve with a large enough effect; inconclusive = small, poorly fitted or top-dose-only effect, or another doubt; inactive = no such curve, though single readings can be large or run the other way.
Potency is the fitted concentration of half-maximal effect.

This assay is described as follows: Primary qHTS for delayed death inhibitors of the malarial parasite plastid, 96 hour incubation. Conditions: P. falciparum luciferase reporter growth; series mostly up to 28.7 µM. Summed up: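 P. falciparum expressing integrated firefly luciferase, in erythrocytes at 2% hematocrit, 0.05% parasitemia, incubated with compounds 96 h at 37 C, 5% CO2. Growth inhibition read as loss of luminescence; two-generation exposure targets delayed-death apicoplast inhibitors.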
For `O=C(CN(c1ccc2c(c1)OCCO2)S(=O)(=O)c1ccccc1)Nc1ccc2c(c1)OCO2`, the Potency result was “inactive”.

Consider `NS(=O)(=O)c1ccc(CCNC(=O)c2nc(CS(=O)(=O)c3ccc(Cl)cc3)no2)cc1`, for which the Potency result was “inactive”.

`Cc1cc(=O)[nH]c(N/N=C/c2ccc3c(c2)OCCO3)n1`: the Potency result is “inactive”.

Turning to `Cn1nc(C(F)(F)F)cc1-c1ccc(/C=C(\C#N)C(=O)c2cccc(C(F)(F)F)c2)s1`, the Potency entry was “inactive”.

With `CCOC(=O)C1(S(=O)(=O)c2ccc(Cl)cc2)CCN(Cc2ccccc2)CC1`, the Potency was 2.94 µM (active).

Consider `Cc1cn([C@H]2CC(F)[C@@H](CO)O2)c(=O)[nH]c1=O` (stereo partly drawn), for which the Potency entry was “inactive”.

In the case of `Cn1c(=O)c2c(ncn2CC(COCc2ccccc2Cl)OCc2ccccc2Cl)n(C)c1=O` (stereo not drawn), the Potency is 9.28 µM (active).

As for `O=C(CSc1nnc(-c2ccccc2)o1)N1CCOCC1`, the Potency entry was “inactive”.

Turning to `Nc1nc(-c2ccccc2)cc(-c2ccccc2)n1`, the Potency result is “inactive”.

As to `O=C(Nn1cnnc1)c1cc(Cl)ccc1Cl`, the Potency entry is “inactive”.

Regarding `Cc1ccnc(NC(=O)CNC(=O)c2ccccc2)c1`, the Potency entry is “inactive”.

Consider `CS(=O)(=O)N1CCN(CC(=O)NC2CCCC2)CC1`, for which the Potency entry is “inactive”.

Regarding `CN(C(=O)COc1ccccc1)c1nnc(-c2ccncc2)s1`, the Potency was 4.15 µM (active).

`CCN(CC)CCn1c2c(c(SCC(=O)Nc3ccc(C(C)C)cc3)nc1=O)CCC2`: the Potency is 4.15 µM (active).

`CC[C@@H](C)[C@H](NC(=O)CCc1c(C)c2cc3c4c(oc3c(C)c2oc1=O)CCCC4)C(=O)O`: the Potency result was “inactive”.

For `CCn1nc(C)c(/C=N/NC(=O)Cc2ccc(Cl)cc2)c1C`, the Potency result is “inactive”.

As for `O=C(c1cc(COc2ccc(F)c(F)c2)on1)N1CCOCC1`, the Potency result is “inactive”.

For `COc1ccc(C(=O)NCCn2nc(C)cc2C)cc1OC1CCN(C(C)=O)CC1`, the Potency result is “inactive”.

Take `O=C(COC(=O)Cn1[nH]c(=O)c2ccccc2c1=O)Nc1c(Cl)cccc1C(F)(F)F`: the Potency entry is “inactive”.

Consider `CC[N+](C)(CC)CCC[n+]1c(-c2ccccc2)c2cc(N)ccc2c2ccc(N)cc21`, for which the Potency is 0.233 µM (active).

As for `CC1(C)SC2c3ccccc3C(=O)N2[C@@H]1C(=O)NCc1ccco1` (stereo partly drawn), the Potency was 5.22 µM (active).

Consider `COc1cccc(-c2coc3cc4oc(=O)c(CC(=O)O)c(C)c4cc23)c1`, for which the Potency result was “inactive”.

For the compound `Cc1ccc(-n2c(C)cc(/C=C(\C#N)C(=O)NCC3CCCO3)c2C)cc1` (stereo not drawn), the Potency was 5.86 µM (active).

`CCOc1ccc(N2C(=O)CSC2=NC#N)cc1`: the Potency result is “inactive”.

As for `Cc1onc(-c2ccc(Cl)cc2)c1-c1ccnn1S(=O)(=O)c1ccc(Cl)cc1`, the Potency was 1.17 µM (active).

Turning to `N#CCCN1CCN(S(=O)(=O)c2ccc(S(=O)(=O)N3CCCC3)cc2)CC1`, the Potency result is “inactive”.

With `O=C(Nn1cnc2ccccc2c1=O)c1ccccc1`, the Potency result was “inactive”.

Consider `CC1(c2nnc(Cc3ccccc3)o2)CC(c2ccccc2F)=NO1` (stereo not drawn), for which the Potency result was “inactive”.

Regarding `CN(C(=O)c1ccccn1)c1nnc(-c2ccccn2)s1`, the Potency result is “inactive”.

Turning to `COc1ccc(-c2cc(C(=O)N3CCN(c4ccc(F)cc4)CC3)no2)cc1`, the Potency result is “inactive”.

Regarding `COc1ccc(N(CC(=O)NC2CCCCC2)S(=O)(=O)c2c(C)[nH]c(=O)[nH]c2=O)cc1`, the Potency was 5.86 µM (active).

Consider `O=C(Cn1nnc(-c2ccccc2)n1)NC(=O)NC1CCCC1`, for which the Potency entry was “inactive”.

On to `CCOC(=O)COc1nc(C)cc(C(F)(F)F)c1C#N`, for which the Potency result was “inactive”.

For the compound `O=C(Cc1ccccc1F)NC1CCSc2ccccc21` (stereo not drawn), the Potency result is “inactive”.

In the case of `NC(=O)c1cc(S(=O)(=O)N2CCCC2)ccc1OCc1ccc(F)cc1`, the Potency entry was “inactive”.

Consider `Cc1ccc(S(=O)(=O)N(C)CC(=O)NCCc2c[nH]c3ccccc23)cc1`, for which the Potency entry was “inactive”.

As to `CCOC(=O)[C@@H]1[C@H]2COc3ccc(Br)cc3[C@H]2N2C(=O)N(c3ccc(Cl)cc3)C(=O)[C@@]12C`, the Potency was 11.7 µM (active).

Turning to `CC(=O)NS(=O)(=O)c1ccc2c(c1)Cc1cc(S(=O)(=O)NC(C)=O)ccc1-2`, the Potency entry is “inactive”.

For `O=C(C1CCCO1)N1CCN(S(=O)(=O)c2ccc(Br)cc2)CC1` (stereo not drawn), the Potency entry is “inactive”.

As to `Cc1[nH]n(-c2cccc(Cl)c2)c(=O)c1-c1ccc(Cl)cc1`, the Potency is 0.415 µM (active).

In the case of `COc1ccccc1OCCCC(=O)Nc1ccc2c(c1)OCCO2`, the Potency result is “inactive”.

Consider `CN(C)c1ccc(NC(=O)CN2C3CCCC2CC(NC(=O)c2ccccc2)C3)cc1` (stereo not drawn), for which the Potency entry was “inactive”.

For `Cc1cc(=O)n2nc(N3CCCC(C(=O)NCc4cccc(Cl)c4)C3)sc2n1` (stereo not drawn), the Potency result is “inactive”.

Take `N#Cc1c(Cl)nc(-c2cccnc2)nc1-c1ccccc1`: the Potency entry was “inactive”.

Consider `O=C1CCCCC(=O)c2ccccc2N1`, for which the Potency result is “inactive”.

Turning to `COc1cc(C=O)c(Br)cc1OCC(=O)NCc1ccccc1`, the Potency is 11.7 µM (active).

Turning to `O=C(c1ccc2nc(N3CCOCC3)sc2c1)N1CCN(c2ccc(Cl)cc2)CC1`, the Potency entry is “inactive”.

As to `COC(=O)C1=C(C)NC2=C(C(=O)c3ccccc32)C1c1ccc(-c2ccc(C(=O)O)cc2)o1` (stereo not drawn), the Potency entry is “inactive”.

For `COc1cc(C(=S)N2CCOCC2)ccc1O`, the Potency result was “inactive”.

Turning to `CCNCc1cc2cc(C)ccc2[nH]c1=O`, the Potency result was “inactive”.

Turning to `Cc1ccc2c(c1)N(C(=O)CCC(=O)NCc1cccnc1)CCO2`, the Potency result was “inactive”.

`O=C(CSc1nnc(-c2ccccc2O)o1)NC1CCCCC1`: the Potency result was “inactive”.

On to `CNc1nc(-c2ccccc2)cc(-c2ccccc2)n1`, for which the Potency entry is “inactive”.

On to `Cc1nc(N)sc1N=Nc1c(C)n(C)n(-c2ccccc2)c1=O`, for which the Potency result was “inactive”.

For `CC1CCC(NS(=O)(=O)c2ccc3c(c2)CC(=O)N3)CC1` (stereo not drawn), the Potency result is “inactive”.

For `CCOc1cc(CN2CCCC(CO)(Cc3ccc(F)cc3F)C2)ccc1OC` (stereo not drawn), the Potency result is “inactive”.

In the case of `CN(C)N1C(N)=C(C#N)C(c2ccc(Br)cc2)C2=C1CCCC2=O` (stereo not drawn), the Potency is 2.94 µM (active).

For the compound `O=C(NNC(=O)C1CCCC1)c1ccc(F)cc1`, the Potency entry is “inactive”.

Consider `CCOC(=O)c1cnc(-n2nc(C)cc2C)nc1-n1nc(C)cc1C`, for which the Potency result was “inactive”.

For the compound `CC1(C)c2[nH]c3ccccc3c2C[C@H]2C(=O)N(N)CC(=O)N21`, the Potency result is “inactive”.

Consider `CCOc1ccc(N/C(N)=N/c2nc(C)c(C)c(=O)[nH]2)cc1`, for which the Potency entry was “inactive”.

As to `COc1ccc(N2CCN(C(=O)CNS(=O)(=O)c3ccc(C)c(C)c3)CC2)cc1`, the activity change, negative = inhibition is -44% [at 5.75 µM].

As for `O=C(Nc1cccc(Cl)c1)c1cc([N+](=O)[O-])ccc1N1CCN(CCO)CC1`, the Potency was 3.29 µM (active).

On to `COc1ccccc1CNS(=O)(=O)CC12CCC(CC1=O)C2(C)C` (stereo not drawn), for which the Potency result is “inactive”.

`CN(C(=O)COC(=O)c1ccc(Br)o1)c1c(N)n(Cc2ccccc2)c(=O)[nH]c1=O`: the Potency entry is “inactive”.

As to `O=C(COc1ccc(Cl)cc1)NCCC1=CCCCC1`, the Potency result is “inactive”.

In the case of `COc1cc(/C=N/Nc2nc3ccccc3s2)ccc1O`, the Potency entry is “inactive”.

`Nc1ccn(C2CC(O)C(CO)O2)c(=O)n1` (stereo not drawn): the Potency entry is “inactive”.
